Experiment [1] addresses Serine/threonine-protein kinase MRCK alpha (Homo sapiens) (UniProt Q5VT25). The note with it: at 0.1 µM.
For experiment [2] the target is unchanged. The note with it: at 1 µM.
Experiment [3] deals with Serine/threonine-protein kinase MRCK beta (Homo sapiens) (UniProt Q9Y5S2). To be noted: at 0.1 µM.
The target is the same in experiment [4]. The note with it: at 1 µM.
The target in experiment [5] is Ribosomal protein S6 kinase alpha-5 (Homo sapiens) (UniProt O75582). To be noted: at 0.1 µM.
Experiment [6] has the same target. The note with it: at 1 µM.
For experiment [7], the target named is Ribosomal protein S6 kinase alpha-4 (Homo sapiens) (UniProt O75676). To be noted: at 0.1 µM.
Experiment [8] shares this target. To be noted: at 1 µM.
The target in experiment [9] is Ribosomal protein S6 kinase beta-1 (Homo sapiens) (UniProt P23443). To be noted: at 0.1 µM.
The target is the same in experiment [10]. To be noted: at 1 µM.
For experiment [11], the target named is T1, 3-phosphoinositide-dependent protein kinase 1 (Homo sapiens) (UniProt O15530).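 Note: values are mean inhibition of PDK1.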
T1 sequence (whole entry): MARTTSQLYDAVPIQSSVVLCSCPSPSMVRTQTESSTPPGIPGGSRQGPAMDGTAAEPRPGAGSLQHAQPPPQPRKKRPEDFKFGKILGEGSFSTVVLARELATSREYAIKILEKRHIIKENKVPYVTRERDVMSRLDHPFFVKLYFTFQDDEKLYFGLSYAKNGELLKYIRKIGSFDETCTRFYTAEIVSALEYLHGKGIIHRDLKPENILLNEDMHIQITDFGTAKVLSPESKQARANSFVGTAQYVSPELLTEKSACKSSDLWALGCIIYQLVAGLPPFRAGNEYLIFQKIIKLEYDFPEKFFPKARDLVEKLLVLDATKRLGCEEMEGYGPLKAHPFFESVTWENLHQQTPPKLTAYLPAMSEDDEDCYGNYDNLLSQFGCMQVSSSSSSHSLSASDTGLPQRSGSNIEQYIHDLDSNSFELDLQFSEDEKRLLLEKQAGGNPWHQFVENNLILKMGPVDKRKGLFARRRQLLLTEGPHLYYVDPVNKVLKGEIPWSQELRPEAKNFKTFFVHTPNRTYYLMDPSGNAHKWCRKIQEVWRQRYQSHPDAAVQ
To be noted: at 0.1 µM.

Experiment [12] concerns the target cAMP-dependent protein kinase catalytic subunit alpha (Homo sapiens) (UniProt P17612). To be noted: at 0.1 µM.
The target is the same in experiment [13]. To be noted: at 1 µM.
In experiment [14] the target is Protein kinase C alpha type (Homo sapiens) (UniProt P17252). The note with it: at 0.1 µM.
Experiment [15] has the same target. To be noted: at 1 µM.
The target of experiment [16] is Protein kinase C beta type (Homo sapiens) (UniProt P05771). The note with it: at 0.1 µM.
For experiment [17] the target is unchanged. To be noted: at 1 µM.
Experiment [18] addresses Protein kinase C eta type (Homo sapiens) (UniProt P24723). The note with it: at 0.1 µM.
The target is the same in experiment [19]. The note with it: at 1 µM.
In experiment [20] the target is Protein kinase C gamma type (Homo sapiens) (UniProt P05129). To be noted: at 0.1 µM.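 Note: values are mean percent inhibition of PKC gamma.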

Chain of Serine/threonine-protein kinase MRCK alpha (Homo sapiens) (Q5VT25 whole entry): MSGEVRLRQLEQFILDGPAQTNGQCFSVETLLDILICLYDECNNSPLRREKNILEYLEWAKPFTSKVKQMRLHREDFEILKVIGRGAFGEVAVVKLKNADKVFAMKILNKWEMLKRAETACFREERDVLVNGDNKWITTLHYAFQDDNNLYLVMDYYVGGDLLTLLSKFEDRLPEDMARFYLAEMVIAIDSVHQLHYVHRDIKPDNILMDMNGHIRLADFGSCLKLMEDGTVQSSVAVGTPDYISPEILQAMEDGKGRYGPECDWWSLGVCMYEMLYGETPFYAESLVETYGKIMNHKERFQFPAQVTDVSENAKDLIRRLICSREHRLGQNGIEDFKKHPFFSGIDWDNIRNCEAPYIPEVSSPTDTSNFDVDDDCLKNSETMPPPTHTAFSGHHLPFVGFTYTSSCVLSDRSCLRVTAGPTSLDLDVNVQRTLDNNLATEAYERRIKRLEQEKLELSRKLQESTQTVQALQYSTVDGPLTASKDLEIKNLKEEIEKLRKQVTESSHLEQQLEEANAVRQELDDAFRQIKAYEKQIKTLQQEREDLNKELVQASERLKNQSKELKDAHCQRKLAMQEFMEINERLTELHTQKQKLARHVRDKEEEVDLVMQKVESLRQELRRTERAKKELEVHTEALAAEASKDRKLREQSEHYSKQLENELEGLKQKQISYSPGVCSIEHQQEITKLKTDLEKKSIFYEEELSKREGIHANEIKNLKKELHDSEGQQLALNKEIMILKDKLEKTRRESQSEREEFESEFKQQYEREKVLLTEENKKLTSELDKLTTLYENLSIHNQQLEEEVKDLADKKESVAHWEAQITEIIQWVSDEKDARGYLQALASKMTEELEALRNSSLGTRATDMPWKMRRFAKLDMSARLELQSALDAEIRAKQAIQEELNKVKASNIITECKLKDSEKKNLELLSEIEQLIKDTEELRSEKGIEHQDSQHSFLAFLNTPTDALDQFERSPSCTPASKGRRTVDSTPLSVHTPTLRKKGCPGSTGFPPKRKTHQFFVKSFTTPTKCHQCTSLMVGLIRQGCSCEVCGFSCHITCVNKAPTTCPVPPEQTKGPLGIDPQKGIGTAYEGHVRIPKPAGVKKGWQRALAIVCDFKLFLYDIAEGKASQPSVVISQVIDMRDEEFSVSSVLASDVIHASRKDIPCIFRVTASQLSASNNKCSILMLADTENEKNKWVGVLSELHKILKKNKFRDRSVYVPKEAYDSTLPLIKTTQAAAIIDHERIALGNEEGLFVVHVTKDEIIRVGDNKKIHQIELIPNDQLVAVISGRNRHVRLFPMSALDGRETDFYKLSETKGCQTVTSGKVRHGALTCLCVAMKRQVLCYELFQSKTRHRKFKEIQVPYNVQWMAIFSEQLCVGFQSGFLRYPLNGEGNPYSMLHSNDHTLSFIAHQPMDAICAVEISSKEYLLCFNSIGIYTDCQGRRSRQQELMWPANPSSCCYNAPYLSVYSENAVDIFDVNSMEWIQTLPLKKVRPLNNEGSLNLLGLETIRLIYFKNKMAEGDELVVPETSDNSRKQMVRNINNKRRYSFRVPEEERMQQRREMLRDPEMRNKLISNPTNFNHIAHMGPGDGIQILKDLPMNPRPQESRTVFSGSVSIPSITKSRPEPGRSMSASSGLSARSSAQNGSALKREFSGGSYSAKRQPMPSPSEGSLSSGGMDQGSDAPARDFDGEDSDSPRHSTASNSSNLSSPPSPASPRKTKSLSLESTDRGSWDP
Chain of Protein kinase C eta type (Homo sapiens) (P24723 whole entry): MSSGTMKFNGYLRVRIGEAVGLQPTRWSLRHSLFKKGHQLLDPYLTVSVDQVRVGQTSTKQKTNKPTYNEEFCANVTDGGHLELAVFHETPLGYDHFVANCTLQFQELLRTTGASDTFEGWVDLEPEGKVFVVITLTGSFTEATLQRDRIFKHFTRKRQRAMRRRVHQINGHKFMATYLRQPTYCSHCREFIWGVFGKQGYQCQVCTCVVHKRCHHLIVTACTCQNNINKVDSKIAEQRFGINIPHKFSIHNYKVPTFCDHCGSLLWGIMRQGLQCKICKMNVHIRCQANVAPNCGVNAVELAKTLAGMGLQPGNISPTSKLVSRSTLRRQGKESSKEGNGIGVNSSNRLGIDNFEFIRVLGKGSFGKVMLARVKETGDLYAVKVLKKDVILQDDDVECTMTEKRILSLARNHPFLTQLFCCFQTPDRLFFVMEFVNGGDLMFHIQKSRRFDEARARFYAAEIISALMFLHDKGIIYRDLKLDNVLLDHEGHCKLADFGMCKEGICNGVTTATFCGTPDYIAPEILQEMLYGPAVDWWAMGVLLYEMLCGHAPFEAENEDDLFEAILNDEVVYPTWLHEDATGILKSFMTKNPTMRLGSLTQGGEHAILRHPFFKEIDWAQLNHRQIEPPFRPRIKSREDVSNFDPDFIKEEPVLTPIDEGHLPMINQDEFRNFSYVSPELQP
Chain of Protein kinase C beta type (Homo sapiens) (P05771 2-671 limits assumed): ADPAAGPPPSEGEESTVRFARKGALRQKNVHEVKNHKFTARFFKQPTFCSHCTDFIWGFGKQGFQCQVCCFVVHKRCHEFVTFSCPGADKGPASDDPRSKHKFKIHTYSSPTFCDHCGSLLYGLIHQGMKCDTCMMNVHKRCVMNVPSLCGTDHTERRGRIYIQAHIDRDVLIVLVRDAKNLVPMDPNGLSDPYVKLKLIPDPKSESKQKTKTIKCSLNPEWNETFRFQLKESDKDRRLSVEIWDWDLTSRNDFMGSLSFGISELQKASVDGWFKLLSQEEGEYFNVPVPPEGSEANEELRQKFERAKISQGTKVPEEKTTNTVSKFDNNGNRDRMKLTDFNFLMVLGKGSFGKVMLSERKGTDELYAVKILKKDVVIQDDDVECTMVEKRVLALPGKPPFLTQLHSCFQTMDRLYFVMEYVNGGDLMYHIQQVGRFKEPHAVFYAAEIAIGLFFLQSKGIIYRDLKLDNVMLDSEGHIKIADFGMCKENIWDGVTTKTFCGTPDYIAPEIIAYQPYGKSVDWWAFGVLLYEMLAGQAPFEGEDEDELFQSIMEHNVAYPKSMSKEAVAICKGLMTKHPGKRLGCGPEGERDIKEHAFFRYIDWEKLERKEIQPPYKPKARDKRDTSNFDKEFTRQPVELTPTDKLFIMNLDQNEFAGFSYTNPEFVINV
Chain of Ribosomal protein S6 kinase alpha-4 (Homo sapiens) (O75676 whole entry, looked up): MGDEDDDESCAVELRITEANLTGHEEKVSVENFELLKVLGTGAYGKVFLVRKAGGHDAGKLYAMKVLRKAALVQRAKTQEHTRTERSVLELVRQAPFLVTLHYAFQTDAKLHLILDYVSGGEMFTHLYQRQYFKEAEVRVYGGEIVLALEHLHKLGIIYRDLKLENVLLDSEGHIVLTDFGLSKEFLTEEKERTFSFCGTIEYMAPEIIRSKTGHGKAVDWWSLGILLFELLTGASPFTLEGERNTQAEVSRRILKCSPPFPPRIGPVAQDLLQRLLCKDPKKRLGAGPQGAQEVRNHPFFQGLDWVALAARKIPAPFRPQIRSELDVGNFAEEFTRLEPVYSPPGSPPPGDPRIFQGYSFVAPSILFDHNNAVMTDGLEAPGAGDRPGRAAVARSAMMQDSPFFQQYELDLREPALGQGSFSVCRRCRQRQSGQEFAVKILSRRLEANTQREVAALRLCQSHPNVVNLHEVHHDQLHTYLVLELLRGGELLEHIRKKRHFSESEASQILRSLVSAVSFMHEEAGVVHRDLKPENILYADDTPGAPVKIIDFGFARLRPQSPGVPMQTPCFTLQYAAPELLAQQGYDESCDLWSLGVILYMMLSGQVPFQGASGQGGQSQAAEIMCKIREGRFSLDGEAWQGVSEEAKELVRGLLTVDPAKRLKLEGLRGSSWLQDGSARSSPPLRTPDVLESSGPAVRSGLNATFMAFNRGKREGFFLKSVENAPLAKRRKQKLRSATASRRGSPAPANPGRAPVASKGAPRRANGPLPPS
Chain of Ribosomal protein S6 kinase alpha-5 (Homo sapiens) (O75582 whole entry, looked up): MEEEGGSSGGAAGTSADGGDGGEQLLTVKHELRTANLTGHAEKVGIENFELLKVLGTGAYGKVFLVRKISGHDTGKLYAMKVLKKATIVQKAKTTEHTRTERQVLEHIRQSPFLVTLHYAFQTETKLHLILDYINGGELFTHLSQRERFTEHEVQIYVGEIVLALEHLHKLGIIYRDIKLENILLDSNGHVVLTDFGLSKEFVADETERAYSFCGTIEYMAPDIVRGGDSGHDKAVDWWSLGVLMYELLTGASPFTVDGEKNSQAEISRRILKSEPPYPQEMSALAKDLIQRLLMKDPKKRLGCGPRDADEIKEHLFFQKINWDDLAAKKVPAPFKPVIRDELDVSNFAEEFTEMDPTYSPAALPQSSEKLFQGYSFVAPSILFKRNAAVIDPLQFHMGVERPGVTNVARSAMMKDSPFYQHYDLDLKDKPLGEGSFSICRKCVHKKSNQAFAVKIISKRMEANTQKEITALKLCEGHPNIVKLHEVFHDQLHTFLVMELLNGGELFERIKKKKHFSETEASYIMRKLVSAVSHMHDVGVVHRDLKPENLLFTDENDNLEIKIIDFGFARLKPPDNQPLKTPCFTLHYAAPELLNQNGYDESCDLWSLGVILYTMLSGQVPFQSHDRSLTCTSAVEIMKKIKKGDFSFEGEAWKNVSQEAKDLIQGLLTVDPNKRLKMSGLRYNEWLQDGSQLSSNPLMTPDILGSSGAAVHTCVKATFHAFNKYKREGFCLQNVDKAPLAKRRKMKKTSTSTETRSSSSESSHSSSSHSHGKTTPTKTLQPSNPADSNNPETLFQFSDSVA

For `O=C(Nc1n[nH]c2cc(-c3ccc(F)cc3)ccc12)C1CC1`, the inhibition in experiment [1] was found to be 0.19%; in experiment [2], 0.87%; in experiment [3], 0.84%; in experiment [4], 5.66%; in experiment [5], 13.8%; in experiment [6] it was 13.6%. Moreover, the inhibition in experiment [7] came to 6.38%; in experiment [8], 8.25%; in experiment [9], 2%; in experiment [10], 2.94%; in experiment [11], 1.87%; in experiment [12], 1.56%. Moreover, the inhibition in experiment [13] was 5.1%; in experiment [14] it was 0.82%; in experiment [15] it was 2.18%; in experiment [16], 2.92%; in experiment [17], 6.56%; in [18] it was 3.22%. For the same compound, the inhibition amounted to 6.59% in experiment [19] and 3.26% in experiment [20].

Regarding `COc1cc(N2CCN(C(C)C)CC2)ccc1Nc1nc(Nc2ccc(F)cc2C(N)=O)c2cc[nH]c2n1`, the inhibition is 9.71% in [1]; 20% in experiment [2]; 1.18% in [3]; 16.4% in experiment [4]; 1.85% in [5]; 6.61% in experiment [6]. The inhibition in experiment [7] is 1.8%; in experiment [8] it was 7.26%; in [9], 1.81%; in [10], 5.41%; in experiment [11] it was -1.21%; in [12], 7.85%. The inhibition came out at 7.44% in experiment [13]; 0.54% in [14]; 6.72% in experiment [15]; 1.83% in experiment [16]; 4.58% in experiment [17]; 1.05% in [18]. The inhibition in experiment [19] is 3.09%; in experiment [20], 3.65%.

For the compound `CCNC(=O)O[C@H]1CN[C@H](C#Cc2cc3ncnc(Nc4ccc(OCc5cccc(F)c5)c(Cl)c4)c3s2)C1`, the inhibition in experiment [1] was 0.37%; in experiment [2], -0.19%; in [3], 1.07%; in experiment [4], 0.37%; in experiment [5], 3.18%; in experiment [6], 2.55%. Besides, the inhibition in [7] was 1.61%; in [8], 2.66%; in experiment [9], 1.69%; in experiment [10], 1.78%; in experiment [11], 4.86%; in [12], 1.62%. Moreover, the inhibition was 1.22% in [13]; 0.4% in experiment [14]; 1.1% in experiment [15]; 0.61% in [16]; -2.05% in experiment [17]; 3.54% in experiment [18]. Moreover, the inhibition was -2.11% in experiment [19] and -1.05% in experiment [20].

For the compound `CNC(=O)c1cccc(C#Cc2cncnc2Nc2ccc(OCc3cccc(F)c3)c(Cl)c2)c1`, the inhibition in experiment [1] was -0.5%; in experiment [2], 1.42%; in [3], -0.81%; in experiment [4], -3.2%; in experiment [5] it was -0.16%; in experiment [6], -0.2%. The inhibition in experiment [7] is 0.45%; in [8] it was 1.97%; in experiment [9], 0.88%; in experiment [10], 0.77%; in [11], 1%; in experiment [12] it was 1.13%. In addition, the inhibition in [13] is 0.28%; in [14], -0.17%; in experiment [15] it was 0.64%; in experiment [16] it was 0.07%; in experiment [17], 1.77%; in [18], 1.23%. Also, the inhibition in [19] was -0.12%; in experiment [20], 0.99%.

With `CC(=O)Nc1cccc(C#Cc2cncnc2Nc2ccc(OCc3cccc(F)c3)c(Cl)c2)c1`, the inhibition in experiment [1] is 1.39%; in experiment [2], 0.82%; in experiment [3], 1.53%; in experiment [4] it was 1.93%; in experiment [5] it was -3.6%; in experiment [6], -3.85%. Moreover, the inhibition in experiment [7] came to 1.16%; in experiment [8] it was 2.5%; in experiment [9], 2.04%; in experiment [10], 2.07%; in experiment [11], 2.17%; in experiment [12], 2.17%. Besides, the inhibition came to 4.12% in [13]; 0.9% in [14]; 2.2% in [15]; 0.65% in [16]; 0.21% in experiment [17]; 0.22% in [18]. For the same compound, the inhibition is -0.44% in experiment [19] and 3.94% in experiment [20].

As for `Fc1ccc(-c2nn3ncccc3c2-c2ccnc(Nc3ccc4c(c3)OCCO4)n2)cc1`, the inhibition in experiment [1] is 1.99%; in experiment [2], 20.4%; in experiment [3], -0.17%; in experiment [4], 1.27%; in [5] it was 2.73%; in experiment [6] it was 2.22%. The inhibition in experiment [7] worked out at 0.67%; in experiment [8] it was 3.9%; in experiment [9], 1.73%; in experiment [10] it was 2.69%; in [11], 1.87%; in experiment [12], 2.22%. Besides, the inhibition in experiment [13] is 7.13%; in experiment [14], 1.5%; in experiment [15], 15.3%; in experiment [16], 1.43%; in experiment [17] it was 13.3%; in experiment [18] it was 2.26%. The values for the inhibition in experiment [19] and in experiment [20] were 6.09% and -1.6%, respectively.

Turning to `c1cc(-c2cnn3nc(N4CCOCC4)ccc23)nc(NC2CC2)n1`, the inhibition in experiment [1] is 0.21%; in experiment [2] it was -0.69%; in experiment [3], 0.92%; in experiment [4], 0.61%; in experiment [5], 3.83%; in experiment [6], 3.75%. The inhibition was found to be 0.89% in experiment [7]; 6.24% in experiment [8]; 1.29% in experiment [9]; 3.7% in experiment [10]; 4.31% in experiment [11]; 1.21% in experiment [12]. Besides, the inhibition in experiment [13] was 1.42%; in experiment [14], 1.17%; in [15], 6.27%; in experiment [16] it was -0.45%; in [17], -0.77%; in experiment [18], 2.39%. Also, the inhibition in experiment [19] was 2.99%; in [20] it was 6.1%.
